In PubChem BioAssay AID588477 (NMMLSC, 2011):
Activity calls are given as the source filed them.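 Rule for the calls: active = valid curve fit with half-effect dose at most 10 µM and total binding change across doses of 30 points or more; inactive = the rest.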

System: Rab7
Experiment: small GTPase nucleotide-binding inhibition, multiplex panel – biochemical, round 1 SAR, Mg buffer, multiplex flow cytometry, selectivity assay for Cdc42 probe extension project, SAR follow-up (AID 588477)
Conditions: GST-GTPase beads, Bodipy-GTP binding; series mostly up to 100 µM

Compound | outcome
O=C(C#Cc1ccccc1)c1cccc([N+](=O)[O-])c1 | inactive
COc1ccc(C2CC(c3ccccc3)=NN2c2ccc(S(N)(=O)=O)cc2)cc1 (configuration not stated) | inactive
